Sampled rows, rich in hits. Any-hit rate of the full collection: about 7.3%.
VACV mCherry inh: inhibitors of vaccinia virus infection (mCherry reporter signal). Potency, µM (doses to about 36.5 µM), inactives show at the top dose activity change, negative = inhibition, actives largely listed as inhibitors. actives 0.63% (n = 310,000). Vaccinia virus mCherry reporter infection, fluorescence; calls by dose curve; tested in A549 cells; further: potency means the concentration at half of the fitted maximal effect; nearly all actives have a fitted effect of over 35% in size
HCV inh: blocks hepatitis C virus | Huh7.5.1 HCVcc-Cre infection, luciferase reporter, 44 h | Potency, µM (doses to about 41.8 µM), for the others: top-dose activity change, negative = inhibition, most hits filed as inhibitors | actives 3.4% (n = 340,000) | AID 651820; active means well fitted inhibition curve with a large enough effect; inconclusive means small, poorly fitted or top-dose-only effect, or another doubt; inactive means no such curve, though single readings can be large or run the other way; further: potency means the concentration at half of the fitted maximal effect
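Reporter virus HCVcc-Cre (~0.5 moi) infects cells exposed to compound; seeding density 1,000 cells/well with 4 h settling beforehand. Luminescence, 15 sec read, taken 44 h post-infection following a 15 min RT substrate incubation.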
HCMV antiviral: blocks human cytomegalovirus replication; HFF cells, HCMV-luciferase reporter, 72 h; hits give low values; activity change, negative = inhibition, % at 57.5 µM; actives 4.5% (n = 410,000); in the data active means activity change below about -60%; inconclusive means no clear call, values can overlap the other calls; inactive means above about -39%
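Luciferase read-out from HCMV-luciferase-infected HFFs (MOI 1 PFU/cell) 72 h post infection at 37C; compounds added after 16 h cell attachment; activity normalized between buffer-only basal and Salinomycin (10uM) inhibitor controls.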
VACV Venus inh: inhibitors of vaccinia virus (Venus reporter) | Vaccinia virus Venus reporter expression, fluorescence | Potency, µM (titrated, usually from 36.5 µM), without a hit: top-dose activity change, negative = inhibition, actives largely listed as inhibitors | actives 0.46% (n = 330,000) | AID 720580; calls by dose curve; tested in A549 cells; further: potency means the concentration at half of the fitted maximal effect; nearly all actives have a fitted effect of over 30% in size
FMDV inh: foot and mouth disease virus antiviral activity; FMDV antiviral cell-based qHTS; actives 1.2% (n = 410,000); AID 1159524; Potency, µM (titrated, usually from 57.9 µM), without a hit: top-dose activity change, negative = inhibition, actives largely listed as inhibitors; calls by dose curve; tested in HEK293T cells; further: read-out not given here; potency means the concentration at half of the fitted maximal effect; nearly all actives have a fitted effect of over 45% in size
The depositor's hits bear a star; i = inactive; ? = inconclusive; . = not tested or not shown; + = active, no number; [ ] = another dose, or the depositor's remark. On the % scale 0 is the no-effect control and ±100 the full control effect.

SMILES	VACV mCherry inh	HCV inh	HCMV antiviral	VACV Venus inh	FMDV inh
COc1ccc(OC)c(C2=NOC(C(=O)Nc3cc(C)nn3-c3ccccc3)C2)c1 (configuration not stated)	+	2%	3	?	-13%
COC(=O)[C@@H]1Cc2c([nH]c3ccccc23)C(C)(C)N1C(=O)CCl	?	1µM*	-99*	?	?
CCCc1nnc(NC(=O)c2nc(S(=O)(=O)Cc3cccc(C)c3)ncc2Cl)s1	.	?	-101*	.	28µM*
COc1ccc(C(=O)Nc2ccc(S(=O)(=O)N3CCCCC3C)cc2)c(OC)c1OC (configuration not stated)	-14%	11µM*	-28	-30%	.
COc1ccc2nc(C)cc(N/N=C/c3cccc(OC)c3O)c2c1	1µM*	?	-7	?	7%
O=C(Nc1cccc([N+](=O)[O-])c1)c1ccc2c(c1)OCCO2	-12%	-21%	-107*	-13%	-16%
O=C(NC1CC1)c1ccc2nc(-c3ccco3)c(-c3ccco3)nc2c1	15%	.	.	-7%	.
Cc1ccc(-n2ncc3c(=O)[nH]c(SC(C)C)nc32)cc1	-18%	?	-96*	-13%	-20%
Cc1cnc(C)c(-c2cc(F)cc3c2OC(CNC(=O)Cc2ccccc2C)C3)n1 (configuration not stated)	-10%	.	.	5%	-8%
CC1Cc2ccccc2N1CC(=O)N(C)c1c(N)n(Cc2ccccc2)c(=O)[nH]c1=O (configuration not stated)	.	4%	-12	.	-13%
CC1(C)Cc2cccc(OCC(=O)Nc3ccccc3F)c2O1	.	0%[8.37 µM]	-31	.	-7%
COC(=O)c1ccccc1NC(=O)c1nc(S(=O)(=O)Cc2ccccc2F)ncc1Cl	-6%	.	24	-9%	-17%
CC1(C)Cc2ccccc2C(c2cc3ccccc3oc2=O)=N1	.	-11%	-70*	?	-16%
O=C(Nc1nc(-c2ccc([N+](=O)[O-])cc2)cs1)c1c(F)cccc1F	.	-16%	-12	.	-17%
COc1ccccc1N(C)S(=O)(=O)c1ccc(C(=O)Nc2cc(OC)c(OC)c(OC)c2)cc1	.	?	-23	.	?
Cc1ccc(C)c(C(=O)CN2C(=O)c3ccccc3C2=O)c1	-22%	11%	-14	-3%	17%
Cc1ccsc1/C=N/Nc1ccc(C(=O)O)cc1	.	14%	-28	.	8.9µM*
Nc1c2c(nc3sc4c(c13)CCCC4)CCCC2	-9%	?	-72*	?	-3%
COc1ccc(C(C(=O)NC2CCCCC2)N(C(=O)CCl)c2ccc(C)cc2)cc1 (configuration not stated)	-2%	0.56µM*	-99*	-26%	?
COc1cc(S(=O)(=O)Nc2ccccc2C)ccc1NC(=O)c1ccncc1	-11%	-23%	-72*	-2%	52%
COc1cccc(-c2nn(C)c3sc(C(=O)NCc4ccc5c(c4)OCO5)cc23)c1	?	14µM*	-26	?	-17%
Cc1cccc(C)c1N=CN1c2ccccc2-n2cccc2C1c1ccccc1 (configuration not stated)	.	.	-4	.	.
Cc1cc2ccccn2c1C(=O)c1ccc(S(=O)(=O)N(C)C)cc1	-14%	?	-66*	-17%	?
Cc1ccc(-c2nc(-c3cccs3)c(-c3cccs3)[nH]2)cc1	?	.	-16	-25%	0%
CCN(CC)S(=O)(=O)c1ccc2[nH]cc(C(=O)NCCN3CCCCC3C)c(=O)c2c1 (configuration not stated)	-7%	9%	6	-4%	-3%
SMILES	VACV mCherry inh	HCV inh	HCMV antiviral	VACV Venus inh	FMDV inh
C/C(CCC(C)C)=N\NC(=O)COc1ccccc1-c1ccccc1	-13%	-5%	-90*	-11%	-10%
COC(=O)N/N=C/c1ccc([N+](=O)[O-])s1	-20%	?	-28	?	-11%
COc1ccc(/C=C2\SC(=S)N(Cc3cccnc3)C2=O)cc1C	-6%	2%	6	5%	16%
Cc1cc[n+](C(C)C(=O)c2ccc(Cl)cc2)cc1 (configuration not stated)	-19%	-5%	-24	-12%	-20%
N#C/C(=C\C=C\c1ccccc1)C(=O)NCc1ccco1	-29%	7%	?	-12%	24%
N#Cc1c(Br)n(C2OC(CO)C(O)C2O)c2ncnc(N)c12 (configuration not stated)	?	?	-95*	13µM*	8%
O=C(Nc1ccc(F)c(Cl)c1)N1CCC(CN2CCc3ccccc3C2)CC1	-14%	.	10	-9%	14%
CN1CCN(c2ccc(C(=O)c3ccc(Br)cc3)cc2[N+](=O)[O-])CC1	-18%	10µM*	-68*	-19%	?
CCN(CC)C(=O)c1sc2c(c1C)c(=O)n(CCc1ccccc1)c(=O)n2Cc1ccc(F)cc1Cl	-18%	.	7	-17%	-6%
COc1ccc(C)cc1NC(=O)Cn1c(=O)oc2cc(S(=O)(=O)NCc3ccccc3)ccc21	-16%	.	+	-10%	14%
CC1C(=O)N2CCCc3cc(NC(=O)C(=O)NCCc4ccc(F)cc4)cc1c32 (configuration not stated)	-19%	11µM*	24	-20%	0%
COc1ccc(CNc2cc(-c3ccoc3)ncn2)c(OC)c1	.	.	.	.	15%
CC(C)NC(=NCc1ccc(Cl)cc1Cl)Nc1ccccc1	.	?	-101*	.	-30%
CC(C)=CCCC(C)CN1CCC(N2CCC(C(=O)NC(C)C)CC2)CC1 (configuration not stated)	.	2.8µM*	-30	.	?
Cc1c(Br)c(C(=O)NNC(=O)c2ccc(C(C)(C)C)cc2)nn1C	.	-11%	-61*	.	28%
CN(C)C(=S)Nc1ccc(Cl)cc1	i	13%	?	-3%	11%
Cc1ccn2cc(-c3ccc(NS(=O)(=O)c4ccccc4)cc3)nc2c1	-25%	11µM*	57	-23%	11%
O=c1c(-c2cccs2)nc2cnc(N3CCNCC3)nc2n1Cc1cccs1	.	.	.	.	-12%
Cn1cccc1C(=O)NC(=O)COC(=O)c1ccc(S(C)(=O)=O)cc1	-6%	2%	29	-22%	8%
CNc1nc(-c2ccc3c(c2)CCN3C(=O)c2ccccc2F)cs1	-21%	11µM*	50	-28%	-7%
O=C(NC(=O)c1cc([N+](=O)[O-])ccc1Cl)C1=C(N2CCCC2)COC1=O	?	?	-25	-23%	20µM*
COc1cccc(NC(=O)Nc2nc(SC(C)(C)C)ns2)c1	.	?	-95*	.	-29%
Cc1ccc(NC(=O)c2nc(S(=O)(=O)Cc3ccccc3)ncc2Cl)cc1	-23%	?	-98*	?	28µM*
O=C1CC(c2ccc(Cl)cc2)N=C(NC(=O)c2ccccc2)N1 (configuration not stated)	-7%	.	-4	-15%	-22%
O=C1/C(=C\c2ccc(Cl)cc2)CCC1CNc1ccc(Cl)cc1 (configuration not stated)	-13%	?	-17	-7%	-10%
Fc1ccccc1Nc1c2c(nc3ccccc13)CCC2	-17%	.	?	-15%	?

Screening data deposited in PubChem by National Center for Advancing Translational Sciences (NCATS).
